Bioassay records: PubChem BioAssay, National Center for Advancing Translational Sciences (NCATS)
The sample as a whole holds a higher share of hits than the screen did.
TDP-43 tox inh = inhibitors of TDP-43 toxicity in yeast. Potency, µM (doses to about 46.1 µM), most hits filed as activators. 45,000 tested, 0.45% active. yeast TDP-43 toxicity rescue, BacTiter-Glo growth, 24 h; active = well fitted activation curve with a large enough effect; note: nearly all actives have a fitted effect of over 55% in size
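TDP-43-expressing yeast, pregrown in raffinose, seeded at OD600 0.02 in galactose medium with compound for 24 hr at 30 deg C. Growth read by BacTiter-Glo luminescence, so rescue of toxicity appears as activation.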
Numbers stand for hits; – = inactive.

SMILES | TDP-43 tox inh
CCc1ccc(/C=N\n2cnnc2)cc1 | –
Cc1cc(NC(=O)c2cccc([N+](=O)[O-])c2)n(-c2ccccc2)n1 | –
COC(=O)c1cc2oc3ccccc3c2n1Cc1c(F)cccc1Cl | –
N#Cc1ccccc1Cn1c(=O)n(-c2cccc(C(F)(F)F)c2)c(=O)c2sccc21 | –
COC(=O)c1cc2sc(C)cc2n1Cc1ccc(Br)cc1F | –
CCOc1cc(-c2nc(C)c(C(C)=O)n2O)ccc1OCC(=O)Nc1ccccc1 | 11.2µM
COc1ccc(/C=C/C(=O)O)cc1Cl | 11µM
COc1ccc(C2=NS(=O)(=O)N(C)C(C(=O)Nc3ccc(OC(F)(F)F)cc3)=C2)cc1 | –
COc1ccc(Cn2c(C(=O)O)c(CNCc3ccccc3F)c3ccc(OC)cc32)cc1 | –
O=C(/C=C/c1cccc([N+](=O)[O-])c1)NCCSCc1cccc(Cl)c1 | 12.6µM
O/N=C/c1ccccc1Oc1ccc(Cl)cc1 | 18µM
O=C(O)c1ccccc1C(=O)Nc1ccc(S(=O)(=O)N2CCCC2)cc1 | –
COc1cccc(NC(=O)c2cccc(C)c2[N+](=O)[O-])c1 | –
COc1cccc(C(C)(O)c2nc(-c3cncnc3)cs2)c1 (stereo unspecified) | –
O=C(CNCc1ccccn1)Nc1cc(C(F)(F)F)ccc1N1CCOCC1 | –
Cc1nn(-c2ccccc2)c(OC(=O)C(C)C)c1Sc1ccc(Cl)cc1 | –
CCOc1ccccc1CNC(=O)C1CCN(c2nnc(-n3c(C)ccc3C)s2)CC1 | –
CC(O)(c1cccc(F)c1)c1nc(-c2ccncc2)cs1 (stereo unspecified) | –
O=C(Nc1ccc(N2CCCC2)cc1)c1cccc(-c2cc3ccccc3oc2=O)c1 | 22.4µM
Cc1ccc(NC(=S)c2nc3ccccc3[nH]2)c(C)c1 | 10µM
O=C(Nc1ccccc1Cl)C1C2CCCCC21 (stereo unspecified) | –
COc1ccc(C(C)(O)c2nc(-c3csc4ccccc34)cs2)cc1 (stereo unspecified) | 17.8µM
CC1(C(=O)NC2CCCCC2)Cc2ccccc2C(=O)N1Cc1ccc(Cl)cc1 (stereo unspecified) | –
COc1cccc(N2CCN(C(=O)Nc3ccccc3Cl)CC2)c1 | –
O=C(COC(=O)c1c2ccccc2cc2ccccc12)NCC(F)(F)F | 22µM
SMILES | TDP-43 tox inh
Cn1cc(/C=N/NC(N)=S)c2ccccc21 | –
CC1CCN(C(=O)Cn2c(=O)n(CCCCCC(=O)NCc3ccccc3Cl)c(=O)c3sccc32)CC1 | –
COc1ccccc1CNC(=O)Cc1ccc(OC)c(OC)c1 | –
O=C(Nc1cccs1)Nc1cc(C(F)(F)F)ccc1Cl | –
O=C(O)C(NS(=O)(=O)c1ccc(F)cc1)c1ccccc1 (stereo unspecified) | –
C=C(C)CSc1nc2sc3c(c2c(=O)n1Cc1ccccc1)CC(C)(CC)OC3 (stereo unspecified) | –
O=S(=O)(NCc1ccco1)c1ccc(Cl)cc1Cl | –
Cn1c(CCC(=O)OCC(=O)NCC(F)(F)F)nc(=O)c2ccccc21 | –
O=C(Nc1ccc(C(=O)O)cc1)/C(=C\c1ccccc1)NC(=O)c1ccccc1 | –
CCOC(=O)c1c(NC(C)=O)c2c3c(sc2n1Cc1ccc(Cl)cc1)CCCC3 | –
CCc1ccc(NC(=O)CN2C(=O)C(c3ccc(C)cc3)=NC23CCCCC3)cc1 | –
O/N=C(/c1ccc(Cl)cc1)C1CC1c1ccccc1 (stereo unspecified) | 11µM
O=C(NC(=S)Nc1ccccc1)c1ccc(-c2ccccc2)cc1 | –
CCOc1ccccc1NC(=O)N(Cc1ccc(F)cc1)C1CCN(CC)CC1 | –
CCOc1ccc(NCc2cccn2-c2nnc(N3CCC(C(=O)NCCc4ccc(OC)c(OC)c4)CC3)s2)cc1 | –
CCn1c(C(=O)NCc2cc(Br)ccc2OC)cc2oc3ccccc3c21 | –
COc1cc(/C=C/C(=O)O)ccc1OCc1ccc([N+](=O)[O-])cc1 | –
CCN(CC)CCNC(=O)Nc1ccc2c(c1)N(Cc1ccccc1)C(=O)c1ccccc1S2 | –
Clc1cccc(COn2c(-c3ccc(Cl)cc3Cl)nc3ncccc32)c1 | 25µM
CC(=O)CSc1ncnc2scc(-c3ccc(F)cc3)c12 | –
CC(C)(C)c1ccc(C2=NC(C)(C)N(CC(=O)Nc3ccc(F)c(F)c3)C2=O)cc1 | –
COc1ccccc1-c1ccc2c(c1)C(C)(Cc1ccc(Cl)c(Cl)c1)C(=O)N2 (stereo unspecified) | –
Cc1ccc(CN(C(=O)c2ccccc2Br)C2CCS(=O)(=O)C2)o1 (stereo unspecified) | –
Cc1ccc(C)c(N2CCN(c3nc4ccccc4n4nnnc34)CC2)c1 | –
Cc1ccccc1CNC(=O)C1CCN(c2nnc(-n3c(C)ccc3C)s2)CC1 | –
SMILES | TDP-43 tox inh
O=C(Nc1cccc(OC(F)(F)F)c1)C1Cc2c(-c3ccco3)ccnc2O1 (stereo unspecified) | –
COc1ccc(NC(=O)Cn2c(=O)oc3cc(S(=O)(=O)N4CCCC4)ccc32)cc1OC | –
Cc1ccc(NC(=O)CN2C(=O)C(c3ccc(C)cc3)=NC23CCCCCC3)cc1 | –
CC(NC(=O)OCc1ccccc1)C(=O)Oc1cc2oc(=O)cc(-c3ccccc3)c2cc1Cl (stereo unspecified) | 4.5µM
O=C(C1CCCN(S(=O)(=O)c2cc(Cl)ccc2Cl)C1)N1CCCC1 (stereo unspecified) | 14µM
Cc1csc(NC(=O)c2ccc(COc3ccccc3)o2)n1 | 18µM
O=C(O)c1ccc(NC(=S)NC(=O)c2ccc(-c3ccccc3)cc2)cc1 | 13µM
COc1ccc(C(=O)c2cc([N+](=O)[O-])ccc2N2CCCC2)cc1 | –
NC(=O)c1ccc2c(c1)OCCO2 | –
COCCn1c(-c2ccc(Cl)cc2Cl)nc2c(c(=O)c3ccccc3n2C)c1=O | –
CCC(C)NC(=O)Cn1c(=O)n(CCCCCC(=O)NCc2ccccc2Cl)c(=O)c2sccc21 (stereo unspecified) | –
CCOC(=O)N1CCC(NC(=O)c2ccc3c(c2)N(Cc2ccc(F)cc2)C(=O)c2ccccc2S3(=O)=O)CC1 | –
CC(NC(=O)/C=C/c1ccc(Br)cc1)c1ccccc1 (stereo unspecified) | –
Cc1ccc(NC(=O)Cn2cc(C(=O)C3CCCCC3)c3ccccc32)cc1 | –
Cc1ccc(CC2(C)C(=O)Nc3c(Cl)cccc32)cc1 (stereo unspecified) | 8.9µM
CCOC(=O)c1c(NC(C)=O)c2c3c(sc2n1Cc1nc(-c2ccccc2Cl)oc1C)CCCC3 | –
CCCN(CCC)C(=O)Cn1c(=O)n(CCCCCC(=O)NCc2ccccc2Cl)c(=O)c2sccc21 | –
COc1ccc(C2=NC3(CCCCCC3)N(CC(=O)Nc3ccc(C)c(C)c3)C2=O)cc1 | –
Cn1nnnc1SCC(=O)Nc1cc(C(F)(F)F)ccc1N1CCOCC1 | –
Cc1ccc(OC(C)C(=O)Nc2ccc(Cl)cn2)c([N+](=O)[O-])n1 (stereo unspecified) | –
CCCOc1ccc(CNC(=O)C2CCN(C(=O)c3sccc3-n3cccc3)CC2)cc1 | –
COc1ccc(C(=O)NNC(=O)c2ccccc2[N+](=O)[O-])cc1 | –
NC(=O)C1(N2CCCCC2)CCN(C(=O)Nc2ccc(Cl)c(Cl)c2)CC1 | –
Fc1ccc(-c2csc3ncnc(Cl)c23)cc1 | 14µM
NC(=S)N/N=C/c1ccc(-c2ccc(Cl)c(Cl)c2)o1 | 11µM
SMILES | TDP-43 tox inh
CCCNC(=O)COC(=O)c1c2c(nc3ccccc13)CCC2 | –
O=C(Nc1ccccc1C(F)(F)F)N1CCC2(CC1)Oc1ccccc1C(=O)N2Cc1ccccc1F | –
CCOc1ccc(NC(=O)CNC(=O)COc2ccccc2)cc1 | –
COc1ccc(-n2c(-c3ccc(Cl)cc3Cl)n[nH]c2=S)c(OC)c1 | –
COc1cccc(CNC(=O)C2CCN(c3nnc(-n4c(C)ccc4C)s3)CC2)c1 | –
O=C(CCn1c(=O)c2sccc2n(Cc2ccccc2F)c1=O)NCc1ccc2c(c1)OCO2 | –
CCOc1ccc(C(=O)Nc2ccc3oc(-c4ccc(C)cc4C)nc3c2)cc1Br | –
